Assay outcomes as filed in PubChem BioAssay.
Hits are enriched below; roughly 2.4% of the tested compounds scored in any of these assays.
CHRM1 agonist – human M1 muscarinic receptor agonists, primary screen, Fluo-8 calcium fluorescence, CHO-K1 cells, HTS. CHO-K1 hM1, agonist mode; 0% DMSO, 100% acetylcholine EC100. activation, % at 3 µM. actives 0.33% (n = 360,000);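 active = activation above the run's mean compound activation plus 3 SD, cut at about 16% in these data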;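 note: peak over basal fluorescence ratio within a 140 s kinetic read after compound addition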
Target sequence (P11229 whole entry, looked up): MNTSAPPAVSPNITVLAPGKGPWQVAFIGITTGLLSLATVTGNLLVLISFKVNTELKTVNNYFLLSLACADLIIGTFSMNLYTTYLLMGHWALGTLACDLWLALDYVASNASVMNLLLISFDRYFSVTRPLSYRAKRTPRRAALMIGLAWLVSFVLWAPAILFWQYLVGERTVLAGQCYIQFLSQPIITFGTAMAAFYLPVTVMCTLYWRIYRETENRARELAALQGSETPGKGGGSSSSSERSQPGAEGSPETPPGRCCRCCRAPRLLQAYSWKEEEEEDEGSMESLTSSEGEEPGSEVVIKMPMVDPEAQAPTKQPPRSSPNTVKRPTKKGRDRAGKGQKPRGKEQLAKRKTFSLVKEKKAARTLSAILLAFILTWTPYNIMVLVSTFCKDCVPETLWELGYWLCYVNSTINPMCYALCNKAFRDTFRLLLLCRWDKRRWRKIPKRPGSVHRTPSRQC
CHO-K1 Ca PAM – nonselective calcium activators in parental CHO-K1 cells, primary screen, counter-screen for M1 PAM project, cell-based, Fluo-8 calcium fluorescence, full deck, 1536-well; activation, % at 3 µM; actives 0.02% (n = 360,000); ATP EC20; 0% at ATP EC20, 100% at ATP max;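 active = activation above the run cutoff, the mean activation of all test compounds plus 3 SD, cut at about 40% in these data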;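 note: peak over basal fluorescence ratio in a 140 s read after ATP addition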
M1 ag parental – counter-screen for M1 agonists: effect in parental CHO-K1 cells | actives 0.48% (n = 360,000) | AID 602248, 2012 | Fluo-8 calcium fluorescence; scaled to maximal ATP response, vehicle zero | activation, % at 3 µM; in the data active = activation above about 15%;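 note: untransfected CHO-K1 host cells lacking M1 receptor as counterscreen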
M1 PAM – human M1 muscarinic receptor positive allosteric modulators, primary screen, CHO-K1 cells, Fluo-8 calcium fluorescence, 1536-well. activation, % at 3 µM. AID 588819, 2011. CHO-K1 hM1, ACh EC20; 0% = ACh EC20, 100% = maximal ACh. actives 0.088% (n = 360,000); in the data active = activation above about 19%, passing the limit was not always enough
CHO-K1 Ca antag – counter-screen for M1 antagonists: effect in parental CHO-K1 cells; ATP-induced calcium, Fluo-8 fluorescence; inhibition, % at 3 µM; actives 0.6% (n = 360,000);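 active = inhibition above a per-plate cutoff, the plate's mean sample inhibition plus 3 SD, cut at about 24% in these data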;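 note: 0% = DMSO plus EC80 ATP and 100% = DMSO alone without ATP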
M1 antag – human M1 muscarinic receptor antagonists, primary screen, CHO-K1 cells, Fluo-8 calcium fluorescence, 1536-well; actives 1.3% (n = 360,000); inhibition, % at 3 µM; CHO-K1 hM1, ACh EC80 antagonist; Muscarinic acetylcholine receptor M1 (Homo sapiens), P11229; AID 588852, 2011;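 active = percent inhibition above its own plate's cutoff, namely the mean of that plate's compound wells plus 3 SD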;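 note: peak over basal fluorescence ratio during 140 s after agonist addition; 0% = ACh EC80 plus DMSO and 100% = DMSO alone without agonist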
* hit, by the source's call; ! = not confirmed by another sample.

SMILES | CHRM1 agonist | CHO-K1 Ca PAM | M1 ag parental | M1 PAM | CHO-K1 Ca antag | M1 antag
COc1cc(CN2CCN(C(O)(c3ccccc3)c3ccccc3)CC2)cc(OC)c1OC | -9 | -6 | 2 | -28 | 10 | 62*
COc1ccc(CC(=O)Nc2ccc(NC(=O)c3ccccc3F)cc2)cc1 | 27* | 23 | 2 | 4 | -13 | 1
CCc1ccc(NS(=O)(=O)c2c(C)noc2C)cc1 | -5 | -11 | 0 | -22 | 7 | 40*
Cc1cccc(C(=O)NNC(=S)NC(=O)c2cccs2)c1 | 84* | -12 | 85* | -20 | 20 | 18
COc1cc(/C=C2/SC(=S)N(Cc3ccccc3)C2=O)cc(Cl)c1O | 25* | -19 | 6 | -4 | 3 | 23
Cc1ccc(NC(=O)N2CCN(C/C=C/c3ccccc3)CC2)cc1 | -10 | 11 | 0 | 6 | 0 | -10
CC1CN(C)C(C)CC1OC(=O)C(c1ccccc1)c1ccccc1 (configuration not stated) | -8 | 18 | 1 | -27 | -12 | 97*
CCN1C(=O)[C@H]2[C@@H](c3ccc(C)cc3)N[C@]3(CCCN(Cc4ccc(Cl)cc4)C3=O)[C@H]2C1=O | -5 | 9 | 0 | -1 | -1 | -4
CCCn1c(SCC(=O)N2N=C3/C(=C/c4ccc(OC)cc4)CCCC3C2c2ccc(OC)cc2)n[nH]c1=O (configuration not stated) | 9 | 16 | 24* | -1 | 10 | 21
COc1cccc(C(=O)Nc2ccccc2OC(F)(F)F)c1 | -6 | 21 | 0 | 6 | -9 | -3
C[C@@H]1CN([C@@H](C)CO)C(=O)c2cc(C#Cc3ccccc3)cnc2O[C@H]1CN(C)C(=O)c1ccccc1F | -3 | 14 | 1 | 3 | -12 | -13
CN(C)C(C)(C)C#CCCCCC#CC(C)(C)N(C)C | -9 | 19 | 1 | 10 | -10 | -19
CN(C)S(=O)(=O)c1cccc(NC(=O)c2ccc(S(=O)(=O)N3CCCCC3)cc2)c1 | -5 | -6 | 4 | -27 | 5 | 27*
COc1cccc(-c2nc(CS(=O)(=O)CC(=O)NCCCc3ccccc3)c(C)o2)c1 | -3 | 20 | 0 | -21 | -12 | 40*
Cc1cc(/C=N/n2cnnc2)c(C)n1-c1ccc(Cl)cc1 | -4 | -2 | 0 | 6 | 7 | -4
O=C(CSc1nnc(-c2cccs2)n1-c1ccccc1)N1CCOCC1 | -1 | -24 | 0 | -8 | 35* | 23
CCn1c(SCc2ccccc2)nnc1-c1ccc(S(=O)(=O)N2CCCCC2)cc1 | -2 | 9 | 6 | -12 | 2 | 27*
CC1(C)C2CCC(C2)C1(C)NC(=O)CN1CCN(Cc2ccccc2)CC1 (configuration not stated) | -8 | 25 | 1 | -12 | -5 | 9
C=C1CC(C(=O)N/N=C/c2ccc(O)cc2)C1 | -5 | -15 | 0 | -8 | 25* | 13
O=C(CC(O)c1ccncc1)c1ccccc1O (configuration not stated) | -2 | -18 | 0 | 0 | -2 | -8
O=c1/c(=C/c2cccc3ccccc23)sc2ncnn12 | -2 | -8 | 0 | 1 | 28* | 17
N#CC1(NC(=O)COC(=O)C2=COCCO2)CCCCC1 | 24* | 12 | 19* | 2 | -12 | -2
CC(C)c1nc(SCC(=O)Nc2c[nH]c(=O)[nH]c2=O)c2cnn(-c3ccccc3)c2n1 | -4 | 3 | -1 | 3 | 41* | 7
c1ccc(CC[C@@H]2CC[C@@H](CCc3ccccc3)N2)cc1 | -14 | 18 | 4 | -27 | -12 | 32*
COC(=O)C(/C=N/OCc1ccc([N+](=O)[O-])cc1)NC(=O)c1cccc(Cl)c1 (configuration not stated) | 25* | 7 | 14 | 4 | -2 | 4
SMILES | CHRM1 agonist | CHO-K1 Ca PAM | M1 ag parental | M1 PAM | CHO-K1 Ca antag | M1 antag
O=C(NCC1COc2ccccc2O1)C1CCCN(S(=O)(=O)c2cccc3nsnc23)C1 (configuration not stated) | -1 | 11 | 4 | 5 | -9 | -4
Cc1nn(C)cc1C(=O)Nc1ccc2c(c1)OCCO2 | -2 | 6 | 0 | 4 | -19 | -5
CCN(CC(=O)Nc1cccc(C(C)=O)c1)S(=O)(=O)c1ccc(C)cc1 | -6 | 22 | 3 | 7 | -6 | -4
CC(C)c1ccc(S(=O)(=O)N2CCN(C(=O)C3CCN(C(=O)c4ccc(F)cc4)CC3)CC2)cc1 | 4 | 8 | 1 | 17 | -4 | -14
COc1ccc(NC(=O)Nc2c(SC)nsc2SC)cc1 | -10 | 10 | 0 | 6 | -3 | -10
Cc1ccc(SC(=O)c2c([N+](=O)[O-])c(C)nn2C)cc1 | -9 | -11 | 0 | -27 | 6 | 62*
OC(c1cccnc1)c1nc(-c2ccc3c(c2)OCO3)cs1 (configuration not stated) | 0 | 14 | 2 | 10 | -5 | -17
O=C(Nc1cccc(C(=O)Nc2cccc(Br)c2)c1)c1ccccc1 | 3 | -20 | 8 | -8 | 25* | 0
CCc1nc2ccc(C(=O)NCCNC(C)=O)cn2c1N(C)CCCc1ccccc1 | -6 | 14 | 3 | -21 | -16 | 12
COC(=O)[C@H](CC(C)C)NC(=O)/C=C/[C@H]1O[C@@H](n2ccc(=O)[nH]c2=O)[C@H](O)[C@@H]1O | -2 | 4 | 0 | -2 | -2 | -5
CC(C)C(OC(=O)c1nsc(Cl)c1Cl)C(=O)NCC1CCCO1 (configuration not stated) | -11 | 9 | 0 | 5 | -16 | -7
CC(=O)c1c(C)[nH]c(C(=O)OCCCCN2C(=O)c3ccccc3C2=O)c1C | 5 | 0 | 9 | -13 | 33* | 40*
CCN=C1SC(C(=O)Nc2ccc(OCC)cc2)CC(=O)N1CC (configuration not stated) | 2 | 8 | 6 | -13 | 4 | 17
CC(=O)c1cccc(NC(=O)c2cccc3c(-c4cccnc4)coc23)c1 | 3 | -16 | 7 | -11 | 18 | 14
CCOc1ccc(NC(=O)c2ccc(F)c(S(=O)(=O)N3CCCC3)c2)cc1 | -2 | -11 | 7 | -11 | 24* | 10
COc1ccc(CNC(=O)Cn2cc([N+](=O)[O-])cn2)cc1 | -2 | -16 | -1 | 8 | 57* | -8
Cc1ccccc1N(CC(=O)N/N=C/c1ccc(Cl)cc1)C(=O)c1ccccc1 | 1 | -7 | 0 | 2 | 26* | 9
COc1cccc(NC(=O)Nc2ccc(C(C)(C)C)cc2)c1 | -4 | -15 | 19* | -23 | 46* | 26*
NNc1cc(C(=O)O)ccc1Cl | -2 | 13 | 0 | 8 | -15 | -11
CN(C)C(C)(C)/C=C/C(O)(c1ccccc1)c1ccccc1 | -8 | -1 | 3 | -26 | -9 | 100*
